Source: PubChem BioAssay (NCATS)
Inconclusive results are not listed. Calls of active or inactive are those of the source. Unless noted, calls follow the shape of the dose curve; as a rule, active = well fitted curve in the direction sought with a large enough effect; inconclusive = small, poorly fitted or top-dose-only effect, or another doubt; inactive = no such curve, though single readings can be large; an effect the other way counts as inactive or inconclusive.

Legend:
[1] = target: Glucocorticoid receptor (Homo sapiens) (UniProt P04150); experiment: GR-GFP Redistribution (AID 450;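 active = compounds whose dose series gives a full or clear partial fitted curve of increased nuclear translocation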; also: potency is read from the fitted curve at half-maximal effect); conditions: U2OS GR-GFP nuclear translocation, laser cytometry, 2 h
Glucocorticoid receptor (Homo sapiens), sequence (P04150 whole entry, looked up, the tested form may be a part): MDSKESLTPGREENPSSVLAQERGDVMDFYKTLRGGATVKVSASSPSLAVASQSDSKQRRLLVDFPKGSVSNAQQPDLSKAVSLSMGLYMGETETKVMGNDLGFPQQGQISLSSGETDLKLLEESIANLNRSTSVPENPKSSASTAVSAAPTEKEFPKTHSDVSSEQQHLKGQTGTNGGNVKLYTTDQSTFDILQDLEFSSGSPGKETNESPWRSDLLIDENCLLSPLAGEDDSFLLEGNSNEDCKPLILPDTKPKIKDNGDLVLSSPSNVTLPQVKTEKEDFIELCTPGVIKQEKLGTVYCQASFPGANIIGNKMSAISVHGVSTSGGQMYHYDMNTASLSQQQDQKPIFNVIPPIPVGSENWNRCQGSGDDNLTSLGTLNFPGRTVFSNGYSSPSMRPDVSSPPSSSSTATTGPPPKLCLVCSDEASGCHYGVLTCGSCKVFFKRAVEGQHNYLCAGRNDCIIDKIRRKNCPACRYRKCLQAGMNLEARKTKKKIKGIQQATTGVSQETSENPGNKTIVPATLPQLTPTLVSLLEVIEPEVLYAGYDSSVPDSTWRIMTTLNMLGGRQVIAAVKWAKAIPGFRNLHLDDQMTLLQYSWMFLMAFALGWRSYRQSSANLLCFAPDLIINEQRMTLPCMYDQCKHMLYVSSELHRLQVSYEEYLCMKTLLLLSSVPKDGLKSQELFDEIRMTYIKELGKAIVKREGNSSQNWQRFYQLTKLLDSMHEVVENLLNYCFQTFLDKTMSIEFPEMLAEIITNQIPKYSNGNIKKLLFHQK

[2] = target: Glucocorticoid receptor (Homo sapiens) (UniProt P04150); experiment: GR-EFC Redistribution (AID 451; calls by dose curve; also: potency is read from the fitted curve at half-maximal effect); conditions: CHO-K1 GR-EFC translocation, beta-gal luminescence, 2 h
In short: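 CHO-K1 cells stably expressing nuclear-localized β-gal enzyme acceptor and GR fused C-terminally to the enzyme donor fragment; ligand-driven nuclear translocation restores β-gal by complementation. Compounds titrated up to 46 uM final, 2 h at 37 °C; luminescence read.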

[3] = target: Mitogen-activated protein kinase 10 (Mus musculus) (UniProt Q61831); experiment: JNK3 AlphaScreen Assay (AID 530; active = well fitted curve in either direction with a large enough effect, not every such curve was filed as active;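 also: kinase came from lysate of stimulated human HepG2 cells; signal reports phosphorylation of biotinylated GST-cJun 1-79 at Ser73 with 10 µM ATP; series mostly up to about 57 µM; % is scaled to controls: 0 for no effect and ±100 for the full control effect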)
In short: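 Phosphorylation of biotinylated GST-cJun(1-79) at Ser73 is measured by AlphaScreen proximity luminescence. Enzyme is JNK3 in HepG2 lysates activated with interleukin-1beta and tumor necrosis factor alpha; ATP is 10 uM final.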

[4] = target: Ubiquitin carboxyl-terminal hydrolase 1 (Homo sapiens) (UniProt O94782); experiment: Inhibitors of USP1/UAF1: Pilot qHTS (AID 504865);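 also: rhodamine fluorescence freed from ubiquitin-rhodamine substrate followed over time; top concentration of the series differs between compounds; % is scaled to controls: 0 for no effect and ±100 for the full control effect; nearly all actives have a fitted effect of over 35% in size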
Ubiquitin carboxyl-terminal hydrolase 1 (Homo sapiens), sequence (O94782 whole entry, looked up): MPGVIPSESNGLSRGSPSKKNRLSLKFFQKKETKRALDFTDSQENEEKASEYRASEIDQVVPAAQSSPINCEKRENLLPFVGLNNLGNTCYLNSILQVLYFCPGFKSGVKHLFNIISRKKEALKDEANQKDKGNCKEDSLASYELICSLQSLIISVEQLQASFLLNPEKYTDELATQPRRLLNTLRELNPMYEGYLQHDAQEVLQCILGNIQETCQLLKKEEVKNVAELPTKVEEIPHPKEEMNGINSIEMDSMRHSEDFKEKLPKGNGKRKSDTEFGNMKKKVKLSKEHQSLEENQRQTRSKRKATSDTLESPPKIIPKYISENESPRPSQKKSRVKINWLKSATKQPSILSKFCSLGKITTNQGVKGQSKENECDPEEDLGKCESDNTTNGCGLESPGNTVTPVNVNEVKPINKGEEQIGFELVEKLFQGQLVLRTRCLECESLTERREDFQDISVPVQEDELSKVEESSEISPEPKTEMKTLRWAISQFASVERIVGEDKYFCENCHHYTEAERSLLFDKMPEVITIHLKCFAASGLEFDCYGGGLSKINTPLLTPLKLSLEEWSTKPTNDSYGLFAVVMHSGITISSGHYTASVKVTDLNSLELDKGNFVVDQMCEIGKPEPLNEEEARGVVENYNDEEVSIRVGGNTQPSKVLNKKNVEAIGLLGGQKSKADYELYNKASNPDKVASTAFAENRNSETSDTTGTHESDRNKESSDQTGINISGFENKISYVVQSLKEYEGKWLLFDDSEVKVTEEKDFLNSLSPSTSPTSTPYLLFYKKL
In short: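 USP1/UAF1 complex (1nM) preincubated with compound 15 min at room temperature, then Ub-Rho substrate (150nM final) added. Fluorescence read kinetically at 480/540 nm, 6 reads every 60 seconds. Buffer: 50mM HEPES pH 7.8, 0.5mM EDTA, 0.1 mg/ml BSA, 1mM TCEP, 0.01% Tween-20.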

[5] = target: DNA dC->dU-editing enzyme APOBEC-3G (Homo sapiens) (UniProt Q9HC16); experiment: qHTS for inhibitors of Vif-A3G interactions: Validation (AID 588379); also: 0% is about no effect
DNA dC->dU-editing enzyme APOBEC-3G (Homo sapiens), sequence (Q9HC16 whole entry, looked up): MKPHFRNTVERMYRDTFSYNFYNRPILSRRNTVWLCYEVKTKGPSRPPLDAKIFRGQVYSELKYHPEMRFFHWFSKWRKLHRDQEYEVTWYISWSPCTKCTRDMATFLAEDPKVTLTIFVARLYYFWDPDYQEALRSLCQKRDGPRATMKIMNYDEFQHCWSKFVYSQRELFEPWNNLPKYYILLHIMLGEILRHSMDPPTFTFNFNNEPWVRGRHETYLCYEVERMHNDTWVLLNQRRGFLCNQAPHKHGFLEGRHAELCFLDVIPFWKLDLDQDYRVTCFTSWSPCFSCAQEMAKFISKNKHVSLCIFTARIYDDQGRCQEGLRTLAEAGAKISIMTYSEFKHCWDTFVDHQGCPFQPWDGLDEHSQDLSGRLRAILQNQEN
In short: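 Yellow fluorescence (Ex 488, Em 500-530) of Vif-coexpressing HeLa A3G-eYFP cells, scanned by Acumen cytometer, reports blocked A3G degradation. Cells plated at 700/well overnight at 37 deg C before compound addition, then a further overnight compound incubation at 37 deg C.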

[6] = tested on: Zika virus NS2B-NS3 protease; experiment: Primary screen GU AMC qHTS for Zika virus inhibitors (AID 1347154);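 also: 0% = no-inhibitor control and -100% = no-enzyme control; nearly all actives have a fitted effect of over 70% in size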
In short: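 Unlinked Zika NS2B hydrophilic domain/NS3 protease domain noncovalent complex (25 nM final) in 10 mM Tris-HCl pH 8.0, 0.01% Tween 20, with AMC peptide substrate. Fluorescence (ex 340, em 450 nm) change over 15 min, room temperature; percent inhibition fitted to 4-parameter Hill equation.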

[7] = Counterscreen qHTS for small molecule stabilizers of the endoplasmic reticulum resident proteome: GLuc-NoTag assay (AID 1508627);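 also: series mostly up to about 76 µM; 0% = thapsigargin alone and -100% = DMSO vehicle control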
In short: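 Secreted GLuc lacking the SERCaMP modification is measured in SH-SY5Y cells exposed to compound for 19 h and then to thapsigargin (100 nM, 4 h) to deplete ER calcium; hits retested at 11 concentrations, up to 76.6 uM.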

[8] = Cell Viability qHTS for small molecule stabilizers of the endoplasmic reticulum resident proteome (AID 1508629); conditions: cell viability counter-screen, 100 nM thapsigargin for final 4 h;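 also: human SH-SY5Y neuroblastoma cells carrying the GLuc-SERCaMP reporter; compound exposure about 46 h in total before the viability read; % is scaled to controls: 0 for no effect and ±100 for the full control effect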

CN1CC[C@@]2(c3cccc(O)c3)Cc3nc4ccccc4cc3C[C@H]2C1
inactive: Potency [1] > 46 µM | Potency [2] > 46 µM | outcome [3] | Potency [4] | Potency [5] | Potency [6] | Potency [7] | max response [8] -3.73%
